DRD3 agonist: D3 dopamine receptor (human) agonism; D3R DiscoveRx beta-arrestin cells, luminescence, 90 min; max activation, %; 410,000 tested, 0.58% active; AID 652048; in the data active means max activation above about 30%; further: 0% is about no effect
Target sequence (P35462 whole entry, looked up): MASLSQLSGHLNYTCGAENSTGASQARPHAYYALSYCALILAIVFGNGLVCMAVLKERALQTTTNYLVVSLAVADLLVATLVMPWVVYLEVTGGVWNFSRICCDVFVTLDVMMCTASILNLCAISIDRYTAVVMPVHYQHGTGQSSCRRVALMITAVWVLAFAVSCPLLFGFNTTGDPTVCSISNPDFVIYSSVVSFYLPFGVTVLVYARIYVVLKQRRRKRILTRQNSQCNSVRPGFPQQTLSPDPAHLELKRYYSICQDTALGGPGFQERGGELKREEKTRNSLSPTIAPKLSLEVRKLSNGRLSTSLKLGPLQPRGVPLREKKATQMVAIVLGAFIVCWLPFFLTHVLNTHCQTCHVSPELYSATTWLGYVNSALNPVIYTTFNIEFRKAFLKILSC
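Cells at 1500/well, incubated overnight, then treated with pinned compounds (dopamine as control) for 90 min at 37 degrees C. DiscoveRx reagent added for 30 - 60 minutes at room temperature; luminescence read.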
ClpP mod: qHTS Assay for Activators of ClpP. purified B. subtilis ClpP, FRET peptide cleavage, 20 min. 340,000 tested, 1.9% active. ATP-dependent Clp protease proteolytic subunit (Bacillus subtilis (strain 168)), P80244. Potency, µM (titrated, usually from 57.5 µM), for inactives: at the top dose activity change, negative = active. AID 651965, 2013; active means well fitted falling curve with a large enough effect; inconclusive means small, poorly fitted or top-dose-only effect; inactive means no such curve, though single readings can be large or run the other way; further: potency means the concentration at half of the fitted maximal effect; the source files actives as falling curves though it sought activators and does not explain the sign; nearly all actives have a fitted effect of over 65% in size
Target sequence (P80244 whole entry, looked up): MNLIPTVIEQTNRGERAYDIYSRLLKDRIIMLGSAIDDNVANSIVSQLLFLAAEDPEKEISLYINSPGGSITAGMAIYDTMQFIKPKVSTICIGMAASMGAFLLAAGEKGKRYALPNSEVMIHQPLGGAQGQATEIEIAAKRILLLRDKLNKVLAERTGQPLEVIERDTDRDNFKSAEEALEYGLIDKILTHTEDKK
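Buffer: 100 mM Tris/HCl pH8, 100 mM KCl, 0.05% low protease BSA, 2.5% glycerol, 0.01% Tween-20. ClpP 10 microg/mL final; 20 min RT; delta FRET normalized to ADEP and DMSO controls.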
DT40 TDP1 CPT: growth inhibition of DT40 Tdp1-/-;hTDP1 cells with camptothecin (screen for TDP1 inhibitors). chicken DT40 Tdp1-/-;hTDP1 cells + 20 nM CPT, ATP luminescence, 48 h. Potency, µM (series often up to 46.2 µM), for the others: at the highest dose activity change, negative = growth inhibition, most hits filed as inhibitors. 420,000 tested, 12% active. AID 686979; further: potency means the concentration at half of the fitted maximal effect; on the % scale 0 is the no-effect control and ±100 the full control effect; nearly all actives have a fitted effect of over 55% in size
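Chicken DT40 Tdp1-/- cells complemented with human TDP1, 400 cells/well, exposed to compounds plus 20 nM camptothecin for at least 48 h at 37 C; viability read as ATP content by CellTiter-Glo luminescence.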
D3 antag: D3 dopamine receptor (human) antagonism; D3R cells, DiscoveRx beta-arrestin luminescence, antagonist mode; active compounds read low; max response, negative = inhibition, %; 360,000 tested, 2.5% active; AID 652054; in the data active means max response below about -50%; inconclusive means no clear call, values can overlap the other calls; further: on the % scale 0 is the no-effect control and ±100 the full control effect
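Cells plated overnight at 1500 cells/well, then exposed to library compounds with dopamine controls for 90 minutes at 37 degrees C. DiscoveRx reagent added for 30–60 minutes at room temperature; luminescence read, quantitative HTS format.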
TDP1 cell noCPT: qHTS for Inhibitors of human tyrosyl-DNA phosphodiesterase 1 (TDP1): qHTS in cells in absence of CPT. DT40 Tdp1-/- hTDP1 cells, no CPT, ATP luminescence, 48 h. Potency, µM (doses to about 46.2 µM), inactives show at the top dose activity change, negative = growth inhibition, hits mostly inhibitors. 420,000 tested, 15% active; further: potency means the concentration at half of the fitted maximal effect; on the % scale 0 is the no-effect control and ±100 the full control effect; nearly all actives have a fitted effect of over 55% in size
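DT40 Tdp1-/-;hTDP1 cells, no CPT (DMSO vehicle only), 400 cells/well; compounds pin-transferred; ≥48 hr, 37 °C; CellTiter-Glo 30 min RT dark, luminescence read.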
IL1B secr inh: blocks inflammasome-driven IL-1 beta release; THP-1 LPS/ATP IL-1B secretion, AlphaLISA, 16 h; active compounds read low; activity change, % at 57.5 µM; 360,000 tested, 4.7% active; AID 743279; in the data active means activity change below about -50%; inconclusive means mostly about -30% to -49%; further: on the % scale 0 is the no-effect control and ±100 the full control effect
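THP-1 cells pretreated 1 hr with compounds (up to 57.5 uM final), then stimulated with LPS (250 ng/mL final) plus ATP (1.25 mM final); secreted IL-1B measured by AlphaLISA after 16 hr, decreased signal indicating inhibition.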
Numbers without * were called inactive. An excerpt weighted towards active compounds, which were near 21% of everything screened. Unless noted, the call rests on the fitted dose curve; in most records, active means well fitted inhibition curve with a large enough effect; inconclusive means small, poorly fitted or top-dose-only effect; inactive means flat fitted curve, though single readings scatter.

For Nc1cc(-c2ccc(OC(F)(F)F)cc2)nn1-c1ccc(Cl)c(Cl)c1 the results were DRD3 agonist -5, ClpP mod 0%, DT40 TDP1 CPT inconclusive, D3 antag -9, TDP1 cell noCPT inconclusive and IL1B secr inh -65*.
Cc1ccccc1-c1cc(N(C)C)ncn1 was read as DT40 TDP1 CPT -10% and TDP1 cell noCPT -1%.
CCCCCN1C(C(=O)c2ccccc2)=C(NC(=O)c2ccc(C)cc2)c2ccccc2S1(=O)=O was read as DRD3 agonist -2, ClpP mod -2%, DT40 TDP1 CPT 18µM* and TDP1 cell noCPT 16µM*.
For CC(=O)c1ccc(NC(=O)CCCN2C(=O)/C(=C/C(C)=C/c3ccccc3)SC2=S)cc1 the results were DRD3 agonist 3, ClpP mod 1%, DT40 TDP1 CPT inconclusive, D3 antag 7, TDP1 cell noCPT 23µM* and IL1B secr inh -66*.
`CC(/C=C/c1ccccc1)=N/NC(=O)c1cc([N+](=O)[O-])cc([N+](=O)[O-])c1` gave DRD3 agonist -2, ClpP mod -3%, DT40 TDP1 CPT 5.2µM*, D3 antag -16, TDP1 cell noCPT 5.2µM* and IL1B secr inh 0.
Screening Cn1c(=O)[nH]c(N)c(Br)c1=O returned DRD3 agonist -2, DT40 TDP1 CPT -30%, D3 antag -5, TDP1 cell noCPT inconclusive and IL1B secr inh 0.
O=C1/C(=C\c2ccc(Cl)c(Cl)c2)CN(C(=O)CCN2CCOCC2)C/C1=C/c1ccc(Cl)c(Cl)c1 was read as DRD3 agonist -21, ClpP mod 1%, DT40 TDP1 CPT 0.58µM*, D3 antag -79*, TDP1 cell noCPT 0.82µM* and IL1B secr inh -101*.
For CCN(CC(=O)Nc1ccccc1C(F)(F)F)C(=O)c1cc2c(s1)CCCCC2 the results were DRD3 agonist 2, DT40 TDP1 CPT inconclusive, D3 antag -17, TDP1 cell noCPT 23µM* and IL1B secr inh -53*.
For OCc1cccc(-c2csc(C(O)c3ccccc3)n2)c1 (stereo not given) the results were DRD3 agonist 6, ClpP mod -1%, DT40 TDP1 CPT inconclusive, D3 antag 7, TDP1 cell noCPT -13% and IL1B secr inh 40.
`COc1ccc(-c2cnc(C)o2)cc1S(=O)(=O)Nc1ccc(C)c(F)c1` gave DRD3 agonist -3, ClpP mod -3%, DT40 TDP1 CPT 2.6µM* and TDP1 cell noCPT 2.6µM*.
Screening CN(Cc1ccco1)c1ncnc2ccc(-c3ccccc3Cl)cc12 returned DT40 TDP1 CPT 21µM* and TDP1 cell noCPT inconclusive.
Cc1ccc(/C=C/C(=O)Nc2ccc([N+](=O)[O-])cc2)o1 was read as DRD3 agonist -12, ClpP mod -1%, DT40 TDP1 CPT inconclusive, D3 antag 12, TDP1 cell noCPT inconclusive and IL1B secr inh -10.
For O=C(COc1ccccc1CNCc1ccccc1)Nc1ccccc1 the results were DRD3 agonist -16, ClpP mod -1%, DT40 TDP1 CPT inconclusive, D3 antag 5, TDP1 cell noCPT 18µM* and IL1B secr inh -21.
`CCCn1c(C)cc(C(=O)COc2ncnc3sccc23)c1C` gave DRD3 agonist -17, ClpP mod -1%, DT40 TDP1 CPT inconclusive, D3 antag -17, TDP1 cell noCPT inconclusive and IL1B secr inh -5.
Cc1ccc(NC(=O)Nc2cccs2)cc1 was read as DRD3 agonist -7, ClpP mod 1%, DT40 TDP1 CPT 16µM*, D3 antag inconclusive, TDP1 cell noCPT 26µM* and IL1B secr inh -17.
Cc1nn(C(C)C(=O)NC2CCCCC2)c(=O)c2c1sc1ccccc12 (stereo not given) was read as DRD3 agonist -2, ClpP mod -22%, DT40 TDP1 CPT inconclusive and TDP1 cell noCPT inconclusive.
For N#Cc1cccc(NC(=O)Cn2cnc(S(=O)(=O)N3CCCC3)c2)c1 the results were DRD3 agonist -16, ClpP mod -1%, DT40 TDP1 CPT -7%, D3 antag -7, TDP1 cell noCPT -7% and IL1B secr inh 0.
For Cc1occc1-c1nnc(SCC(=O)c2ccc3c(c2)OCCO3)n1CC1CCCO1 (stereo not given) the results were DRD3 agonist 0, ClpP mod 0%, DT40 TDP1 CPT -25%, D3 antag -4, TDP1 cell noCPT -5% and IL1B secr inh 8.
Screening CC1CCN(CCCNc2cc(NCCO)c([N+](=O)[O-])c3nonc23)CC1 returned DRD3 agonist -24, DT40 TDP1 CPT 1%, D3 antag -20, TDP1 cell noCPT -1% and IL1B secr inh 15.
For CCN(C(=O)COC(=O)CCNS(=O)(=O)c1ccccc1F)c1c(N)n(Cc2ccccc2)c(=O)[nH]c1=O the results were DRD3 agonist 2, DT40 TDP1 CPT -21%, D3 antag 6, TDP1 cell noCPT -9% and IL1B secr inh 11.
`FC(F)(F)c1cc(Nc2ccccc2)nc(-c2ccccn2)n1` gave DRD3 agonist -2, ClpP mod -1%, DT40 TDP1 CPT inconclusive, D3 antag -5, TDP1 cell noCPT 26µM* and IL1B secr inh -22.
O=C1CC[C@@H](O)CCN1CC[C@H](Sc1ccccc1)c1ccccc1 was read as DRD3 agonist 5, ClpP mod 0%, DT40 TDP1 CPT inconclusive, D3 antag -14, TDP1 cell noCPT inconclusive and IL1B secr inh 5.
`COc1ccc(C)cc1NC(=O)CN1CCN(S(=O)(=O)c2ccc(Cl)cc2)CC1` gave DRD3 agonist 0, ClpP mod -4%, DT40 TDP1 CPT inconclusive, D3 antag -8, TDP1 cell noCPT inconclusive and IL1B secr inh -8.
`COc1ccc(CCNc2nc(-c3sc(N)nc3C)cs2)cc1OC` gave DRD3 agonist -1, ClpP mod inconclusive, DT40 TDP1 CPT inconclusive, D3 antag 105, TDP1 cell noCPT 16µM* and IL1B secr inh 0.
Cc1ccc(S(=O)(=O)n2nc(C)c(S(=O)(=O)N3CCCCCC3)c2C)cc1C was read as DRD3 agonist 3, ClpP mod -1%, DT40 TDP1 CPT 2% and TDP1 cell noCPT -14%.
